# Screening results: PubChem, National Center for Advancing Translational Sciences (NCATS)
# HCV inh: HCV inhibition | Huh7.5.1 HCVcc-Cre infection, luciferase reporter, 44 h | Potency, µM (doses to about 41.8 µM), without a hit: at the highest dose activity change, negative = inhibition, actives largely listed as inhibitors | hit rate 3.4% among 340,000
#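 HCVcc-Cre virus at an moi near 0.5 was added right after compound to cells cultured 4 h from seeding (1,000 cells/well). Luciferase activity was determined 44 h later, 15 min after substrate addition at RT.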
# Pf growth 48h: inhibits P. falciparum growth in the first generation, 48 h; Potency, µM (highest dose often 28.7 µM), inactives show top-dose activity change, negative = inhibition, usual class: inhibitors; AID 504832; P. falciparum luciferase growth in erythrocytes, 48 h; hit rate 5.9% among 310,000
#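 In quantitative HTS format, infected erythrocytes bearing luciferase-reporter parasites were treated for a single generation at 37 C. Luminescence after adding detection reagent served as the growth measure.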
# AMA1 RON2 block: AMA1-RON2 (P. falciparum) interaction inhibition | AlphaScreen AMA1-biotinylated RON2 peptide binding | Potency, µM (highest dose often 58.2 µM), without a hit: at the highest dose activity change, negative = inhibition, hits mostly inhibitors | hit rate 0.2% among 360,000;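 also: 0% = vehicle wells and -100% = peptide control; nearly all actives have a fitted effect of over 45% in size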
#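 AMA1 (3D7) with his tag at 25 nM final met compounds first, then biotinylated RON2 peptide at 25 nM; detection used donor plus acceptor beads, 10 µg/mL apiece, read by AlphaScreen after 30 min at room temperature.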
# Pf growth 96h: P. falciparum growth inhibition at 96 hour, primary screen for plastid delayed-death inhibitors; P. falciparum luciferase reporter growth, 96 h; Potency, µM (series often up to 28.7 µM), inactives show at the highest dose activity change, negative = inhibition, actives largely listed as inhibitors; hit rate 6.9% among 320,000; AID 504834
#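 Luminescence readout: decreased luciferase signal marks inhibited growth of reporter-expressing P. falciparum in infected red cells (2% hematocrit, 0.05% parasitemia final), exposed to compound two generations (96 h, 37 C, 5% CO2).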
# Active calls of the source: *; ? = inconclusive; . = no result given; [ ] = dose if it differs, or a comment. Rows were chosen to be rich in hits. Some 11% of all compounds tested hit in one or more screens of this group. Calls follow the shape of the dose curve; as a rule, active = well fitted curve in the direction sought with a large enough effect; inconclusive = small, poorly fitted or top-dose-only effect, or another doubt; inactive = no such curve, though single readings can be large; an effect the other way counts as inactive or inconclusive. Unless noted, % is scaled to controls: 0 for no effect and ±100 for the full control effect; potency is read from the fitted curve at half-maximal effect.
SMILES,HCV inh,Pf growth 48h,AMA1 RON2 block,Pf growth 96h
O=C(N[C@H]1c2ccccc2C[C@H]1O)[C@H]1O[C@@H](n2ccc(=O)[nH]c2=O)[C@H](O)[C@@H]1O,.,.,7%,.
COc1ccc(C2(C)NC(=O)N(CC(=O)Nc3ccc(S(=O)(=O)N4CCCC4)cc3)C2=O)cc1 (centres undefined),-18%,-7%,6%,-11%
CCO[C@@H]1OC(C(=O)NC2CC2)=C[C@H](c2coc3ccccc3c2=O)[C@H]1CCCO,14%,.,-2%,.
CC(C)Cn1c(N)c(C(=O)COC(=O)C2CC(=O)N(c3ccc4c(c3)OCCO4)C2)c(=O)n(C)c1=O (centres undefined),21%,?,14%,20%
Cc1ccc(C(=O)N[C@@H](C)CN2C3=NC[C@@H](Cc4ccccc4)N3C[C@H]2Cc2ccc(O)cc2)cc1Br,-3%,5.2µM*,-20%,2.9µM*
CC(C)c1ccc(CCNC(=O)c2ccc([N+](=O)[O-])cc2)cc1,11µM*,?,?,?
O=C(NCCCn1ccnc1)c1csc2ccccc12,-1%,-14%,11%,10µM*
COC(=O)C1=C(C)N(Cc2ccccc2)C(=NCCCCO)N[C@H]1CCc1ccccc1,4%,?,-1%,3.7µM*
O=C(CSc1nc(C2CC2)nc2ccccc12)N1CCc2ccccc21,9%,.,-4%,.
CC1CC(C)CN(c2ncc3c(n2)CC(c2ccccc2Cl)CC3=O)C1 (centres undefined),-2%,10µM*,-4%,15µM*
O=C(NC(Cc1ccccc1)C(=O)O)/C(=C\c1ccccc1)NC(=O)c1ccc(Br)o1 (centres undefined),2%,22%,5%,16%
Cc1c(-c2nnc(SCC(=O)O)n2-c2ccccc2Br)nnn1-c1ccccc1,23%,-20%,-4%[11.6 µM],?
CS(=O)(=O)N1CCC(Oc2ccccc2C(=O)NCCCc2cccnc2)CC1,11%,-11%,6%,9.3µM*
O=C1CC(Cc2ccc(Br)cc2)C(=O)N1c1ccccc1 (centres undefined),-1%,6%,10%,?
COc1ccc(C)cc1S(=O)(=O)N1CCN(C(=O)c2ncoc2-c2cccc(C)c2)CC1,8%,1%,-6%,0.93µM*
COc1ccccc1OCC(=O)NNc1c2ccccc2nc2ccccc12,0.56µM*,4.1µM*,-17%,2%
Cc1ccc(N2C(=O)C3C4CC(=O)C(c5ccccc54)C3C2=O)cc1 (centres undefined),21%,28%,-5%,59%
COc1ccc(OC)c(C(=O)Nc2ccc3[nH]ccc3c2)c1,?,.,-1%,.
O=C(O)C1Nc2c(O)cc(Cl)c([N+](=O)[O-])c2C2C=CCC12 (centres undefined),-2%,38%,2.2µM*,?
O=C(Nc1cc(Cl)ccc1-n1cncn1)c1ccc(Br)o1,?,?,0%,29%
CCOC(=O)C1=C(N)Oc2c(c(=O)[nH]c3ccccc23)C1c1ccccc1 (centres undefined),4%,0%,3%,?
CC(C)(C)c1ccccc1NC(=O)c1ccc(-n2cncn2)c([N+](=O)[O-])c1,4%[8.37 µM],-6%,21%,-3%
O=C(NCCCN1CCCC1)c1ccc2c(c1)N(Cc1ccc(F)cc1)C(=O)c1ccccc1S2=O (centres undefined),?,?,5%,-1%
CCOC(=O)c1nnc2cc(C)nn2c1C,19%,11%,-13%,2%
CCOc1ccc(CC(=O)Nc2sc(Cc3ccccc3)c(C)c2C(N)=O)cc1OCC,-16%,?,-23%,9.3µM*
SMILES,HCV inh,Pf growth 48h,AMA1 RON2 block,Pf growth 96h
COc1ccc(Cc2noc(CN3CCCC(OCc4ccccn4)C3)n2)cc1OC (centres undefined),-18%,?,11%,13µM*
CCC(=O)O[C@@H]1CC(=O)O[C@H](C)CC=CC=C[C@@H](O)[C@H](C)C[C@H](CC=O)[C@H](O[C@H]2O[C@H](C)[C@@H](O[C@H]3C[C@@](C)(O)[C@@H](OC(=O)CC)[C@H](C)O3)[C@H](N(C)C)[C@H]2O)[C@H]1OC,.,?,.,0.83µM*
COc1ccccc1N(Cc1ccccc1)S(=O)(=O)c1cccc(C(=O)Nc2ccccn2)c1,?,10µM*,-5%,9.3µM*
CCN(CC)CC(=O)Nc1ccc(-c2ccc(NC(=O)CN(CC)CC)c(OC)c2)cc1OC,1.8µM*,?,-16%,?
CSc1ccccc1NC(=O)C1CC(c2ccccc2Cl)=NO1 (centres undefined),-5%,19%,3%,?
CCN(Cc1ccncc1)C(=O)c1cc(COc2c(F)cccc2F)on1,-4%,5%,-2%,10µM*
